G9a inh – qHTS Assay for Inhibitors of Histone Lysine Methyltransferase G9a; Histone-lysine N-methyltransferase EHMT2 (Homo sapiens), Q96KQ7; G9a H3K9 monomethylation, AlphaScreen, 2 h; Potency, µM (doses to about 102 µM), actives largely listed as inhibitors; 350,000 compounds, 8.8% hits; also: nearly all actives have a fitted effect of over 75% in size
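Methyltransferase reactions run at room temperature for 2 h (20 nM enzyme, 500 nM biotin-H3K9 peptide, 20 uM SAM) after a 15 min compound preincubation; product detected by AlphaScreen beads and anti-H3K9me1 antibody.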
Six1-Eya2 blk – qHTS Assay for Inhibitors of the Six1/Eya2 Interaction. Homeobox protein SIX1 (Homo sapiens) + Protein phosphatase EYA2 (Homo sapiens), …. AlphaScreen GST-Six1/His-Eya2 binding, biochemical; active compounds read low. activity change, % (concentration not given with the values). 360,000 compounds, 0.56% hits. AID 651725, 2012; in the data active = activity change below about -65%; inconclusive = mostly about -30% to -63%
Target sequence (O00167 whole entry, looked up): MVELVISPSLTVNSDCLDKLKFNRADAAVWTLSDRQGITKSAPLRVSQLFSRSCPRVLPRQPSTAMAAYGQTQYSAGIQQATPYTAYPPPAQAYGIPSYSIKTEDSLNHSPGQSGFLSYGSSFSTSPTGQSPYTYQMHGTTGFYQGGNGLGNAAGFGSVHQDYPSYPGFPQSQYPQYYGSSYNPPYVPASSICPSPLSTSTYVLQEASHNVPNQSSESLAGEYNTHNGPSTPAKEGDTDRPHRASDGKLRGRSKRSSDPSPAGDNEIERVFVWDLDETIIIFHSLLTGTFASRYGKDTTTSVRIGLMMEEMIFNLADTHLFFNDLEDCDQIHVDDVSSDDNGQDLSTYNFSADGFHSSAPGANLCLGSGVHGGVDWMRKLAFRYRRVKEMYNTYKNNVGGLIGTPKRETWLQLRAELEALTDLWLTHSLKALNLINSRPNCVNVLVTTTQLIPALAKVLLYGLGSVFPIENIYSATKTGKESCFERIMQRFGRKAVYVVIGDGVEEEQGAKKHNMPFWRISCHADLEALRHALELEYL
Target sequence (Q15475 whole entry, looked up): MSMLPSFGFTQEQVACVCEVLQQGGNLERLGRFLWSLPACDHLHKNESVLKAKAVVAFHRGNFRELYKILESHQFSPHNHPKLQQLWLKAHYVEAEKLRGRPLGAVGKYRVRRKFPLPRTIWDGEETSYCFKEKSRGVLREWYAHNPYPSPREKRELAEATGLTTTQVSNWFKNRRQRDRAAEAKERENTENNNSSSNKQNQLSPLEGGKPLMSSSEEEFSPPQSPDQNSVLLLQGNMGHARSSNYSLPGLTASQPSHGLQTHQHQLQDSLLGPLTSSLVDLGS
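Homogeneous AlphaScreen proximity assay pairing GST-Six1 with His-tagged Eya2 (added as 5X mix: 250 nM and 500 nM) in 50 mM Tris pH 8.0, 300 mM NaCl, 1 mM TCEP. Glutathione donor and nickel acceptor beads; 1 h, 37 °C, dark.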
JMJD2A Tudor inh – qHTS Assay for Inhibitors of JMJD2A-Tudor Domain. Lysine-specific demethylase 4A (Homo sapiens), O75164. AlphaScreen JMJD2A-Tudor / H3K4me3 peptide binding. Potency, µM (series often up to 114 µM), usual class: inhibitors. 390,000 compounds, 4.4% hits; also: nearly all actives have a fitted effect of over 50% in size
CtBP-E1A blk – qHTS Assay for Inhibitors of the CtBP/E1A Interaction | 340,000 compounds, 0.49% hits | AID 651724, 2012 | CtBP / adenovirus E1A interaction (AlphaScreen) | AlphaScreen GST-E1A/His-CtBP binding, 1536-well; active compounds read low | activity change, % (concentration not given with the values); in the data active = activity change below about -65%; inconclusive = mostly about -30% to -63%
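Steps: dispense buffer (Tris pH 8.0, NaCl 300 mM, TCEP 1 mM, BSA, Tween 20); add 5X protein mix (GST-E1A, His-CtBP, 125 nM each); pin 23 nL compound; 2 h at 37 °C, dark; add 5X beads (50 ug/mL); 1 h; read.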
HP1b chromo inh – HTS for Inhibitors of HP1-beta Chromodomain Interactions with Methylated Histone Tails; Chromobox protein homolog 1 (Homo sapiens), P83916; AlphaScreen HP1-beta / biotin-H3K9me3 peptide binding; Potency, µM (series often up to 114 µM), actives largely listed as inhibitors; 390,000 compounds, 0.56% hits; also: nearly all actives have a fitted effect of over 70% in size
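Compound inhibition of the preformed complex between 50 nM HP1-beta and 50 nM biotinylated H3K9me3 peptide was read by AlphaScreen. Buffer was PBS pH 7.4 with 0.01% Tween-20. Incubations ran 30 min at room temperature, with 10 ug/mL donor/acceptor beads.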
BAZ2B inh – qHTS Assay for Inhibitors of BAZ2B; AID 504333, 2011; AlphaScreen BAZ2B-H3K14Ac peptide displacement; 360,000 compounds, 4.4% hits; Potency, µM (doses to about 114 µM), most hits filed as inhibitors; also: nearly all actives have a fitted effect of over 60% in size
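Compounds, titrated to a top concentration of 110 uM, were incubated 30 min at room temperature with preformed BAZ2B/acetyl-K14 H3 peptide complex (50 nM each). Proximity signal was measured by AlphaScreen after 20 min with beads.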
A number is an active result; i = inactive; ? = inconclusive; nt = no result shown; [ ] = another dose, or the depositor's remark. Only some compounds are listed: those with a hit (about 10% of all), similar ones and a draw of the others. Unless noted, calls follow the shape of the dose curve; as a rule, active = well fitted inhibition curve with a large enough effect; inconclusive = small, poorly fitted or top-dose-only effect; inactive = no such curve, though single readings can be large or run the other way.

SMILES	G9a inh	Six1-Eya2 blk	JMJD2A Tudor inh	CtBP-E1A blk	HP1b chromo inh	BAZ2B inh
CN1CCN(c2ncc3nc(-c4cccc(C#N)c4)c(=O)n(CCc4ccccc4)c3n2)CC1	i[0.501 µM]	nt	nt	nt	nt	nt
O=C(NC(=S)Nc1nc(-c2ccc(Br)cc2)cs1)c1ccco1	i	i	i	i	i	i
O=C1C2=C(C(=O)c3ccccc31)C1O[C@](c3ccsc3)(Cc3c1ccc1ccccc31)O2	i[2.33 µM]	nt	nt	nt	nt	11µM
Cc1ccc(N2CCN(C(=O)c3cnn(-c4ccc(C)c(C)c4)c3C3CCNCC3)CC2)c(C)c1	i	nt	?	nt	i	?
COc1ccc(CCNC(=O)CS(=O)(=O)c2cn(CC(=O)N3CCCC3)c3ccccc23)cc1OC	50µM	i	i	i	i	nt
Cc1ccc(CCNC(=O)CNS(=O)(=O)c2ccc3nc(C)sc3c2)cc1	nt	i	i	i	i	i
CCOC(=O)c1c(NC(=O)/C=C/c2ccc(C(C)C)cc2)sc2c1CCC2	i	nt	i	nt	i	i
COc1ccccc1-n1c(=O)c2c3c(sc2n2c(=S)[nH]nc12)CCC3	3.2µM	i	14µM	i	i	i
CCC(Cc1ccccc1)NC(=O)CN1C(=O)COc2ccc(S(=O)(=O)N3CCCCCC3)cc21 (stereo not given)	i	nt	i	nt	i	i
CCN1C(=O)/C(=C2/C(=O)N3c4c(cc(OC(C)=O)cc42)C(C)=CC3(C)C)SC1=S	2.82µM	i	?	i	?	2µM
CCS(=O)(=O)c1nn2c(N)c(/C=C3/C=CC(=O)C(OC)=C3)c(=O)nc2s1	?	i	i	i	i	i
CC(NC(=O)c1ccc(CS(C)(=O)=O)cc1)C1CC2CCC1C2 (stereo not given)	i	i	i	i	i	i
C#CCOCCOCCOCCNc1nc(N2CCN(C(=O)[C@H](CCC(=O)O)n3cc(C(N)[C@H](C)CC)nn3)CC2)nc(N2CCN(C(=O)[C@H](Cc3ccc(O)cc3)n3cc(C(N)[C@H](C)CC)nn3)CC2)n1 (stereo not given in full)	i	i	40µM	i	i	50µM
CC1CCN(CC2CCN(C(=O)Nc3ccc(Br)cc3F)CC2)CC1	i	nt	i	nt	i	i
O=C(O)c1cccc2c1C(=O)c1cccc3snc-2c13	56µM	i	i	i	i	i
O=C(CSc1cccc2cccnc12)Nc1ccccc1F	i	?	i	?	i	i
CC(/C=C/c1ccccc1)=N/NC(=O)c1cnccn1	i	-86	i	i	i	i
Cc1ccccc1C1CC(=O)Oc2ccc(O)cc21 (stereo not given)	10µM	nt	nt	nt	nt	nt
CSc1ccc(CCNC(=O)C2CCN(c3ncnc4c3nc3n4CCCCC3)CC2)cc1	i	nt	i	nt	i	i
CCOc1ccc(OCC(=O)NCCS(=O)(=O)N2CCN(c3ccc(OC)cc3)CC2)cc1	i	nt	i	nt	i	i
O=c1c(-c2ccc(O)cc2)coc2c(C3OC(CO)C(O)C(O)C3O)c(O)ccc12 (stereo not given)	i[2.33 µM]	nt	nt	nt	nt	nt
COc1ccc(C(=O)Nc2cc3c(cc2N2CCOCC2)n(C)c(=O)n3C)cc1OC	i	i	i	i	i	?
O=C(COC(=O)c1cc(-c2ccccc2)nc2c(Cl)cccc12)c1ccc(F)cc1	i	nt	i	nt	i	i
Cn1c(=O)c2c(nc(CN3CCN(c4ccccc4)CC3)n2CCN2CCOCC2)n(C)c1=O	50.1µM	i	i	i	i	i
CC(=O)c1ccccc1OCCCN1CCCCC1	11µM	i	3.2µM	i	?	50µM
SMILES	G9a inh	Six1-Eya2 blk	JMJD2A Tudor inh	CtBP-E1A blk	HP1b chromo inh	BAZ2B inh
Cc1ccc2c(C)c(C(=O)N(Cc3ccc(N(C)C)cc3)C3CCS(=O)(=O)C3)oc2c1 (stereo not given)	nt	?	25µM	?	?	13µM
O=C(N/N=C/c1ccc(O)c(O)c1)c1ccc(-n2cnnn2)cc1	?	i	?	nt	i	50.1µM
S=C(NCC1CCCO1)N1CCN(c2nc(-c3ccc(Cl)cc3)cs2)CC1 (stereo not given)	?	i	?	i	?	35µM
O=C(CSc1nnc(-c2ccc(C(F)(F)F)cn2)o1)Nc1ccccc1Cl	i	-84.0	20µM	?	i	17.8µM
COc1ccc(-c2cc3nc4c(c(=O)n3[nH]2)CCC4)cc1	i	i	i	i	i	i
Cc1ccc(-c2cc(C(=O)Oc3ccccc3)c3cc(C)ccc3n2)cc1	i	nt	i	nt	i	i
CC(O)CNc1ncnc2nc[nH]c12 (stereo not given)	i[2.33 µM]	i	i	i	i	i
CCCCC1=CC2=CC(=O)C(C)(OC(=O)C3CCCC3)C(=O)C2=CO1 (stereo not given)	?	i	79µM	nt	?	50µM
CCc1nn(CC(=O)NCCN(CC(C)C)CC(C)C)c(=O)c2cc3sc(C)cc3n12	i	nt	i	nt	i	i
COc1ccc(-n2c(Cc3cccn3C)nnc2SCC(=O)N2CCCc3ccccc32)cc1	45µM	i	?	i	i	?
CCOC(=O)N1CCc2c(sc3c2c(=O)n(CCc2ccccc2)c(=O)n3Cc2c(F)cccc2Cl)C1	i	nt	i	nt	i	i
COc1ccc(/C=N/NC(=O)c2cc(-c3ccccc3)nc3ccccc23)c(C(=O)O)c1OC	i	i	i	i	i	i
COc1ccc(C2C(C#N)=C(N)Oc3c2oc(CO)cc3=O)cc1 (stereo not given)	?	i	i[11.4 µM]	i	i	nt
CCC(CC)c1nnc(NC(=O)CS(=O)(=O)c2ccccc2)s1	10µM	i	i	i	i	i
CCN(CC)c1ccc(CNc2nc3ccccc3n2CC)cc1	32µM	i	?	i	?	45µM
COC(=O)CN1C(=S)N(c2ccc(Cl)cc2)C(=O)C1CC(=O)Nc1ccc(F)cc1 (stereo not given)	50µM	i	i	i	i	i
O=C(O)c1cccc(NC2=C(n3nnc4ccccc43)C(=O)c3ccccc3C2=O)c1	nt	i	i	i	i	?
O=C(OCc1ccc(Br)cc1)c1cnc(Cl)c(Cl)c1	i	i	71µM	i	i	i
COc1ccc(Cl)cc1NC(=O)CN1c2ccccc2S(=O)(=O)c2ccccc21	i	nt	i	nt	i	i
O=C(Nc1ccc(C(=O)Nc2ccc(C(=O)Nc3ccc(S(=O)(=O)O)c4cc(S(=O)(=O)O)cc(S(=O)(=O)O)c34)cc2)cc1)Nc1ccc(C(=O)Nc2ccc(C(=O)Nc3ccc(S(=O)(=O)O)c4cc(S(=O)(=O)O)cc(S(=O)(=O)O)c34)cc2)cc1	1.3µM	nt	nt	nt	nt	nt
CCN(CC)CCN1C(=O)C(O)=C(C(=O)c2sc(C)nc2C)C1c1cccnc1 (stereo not given)	i[12.7 µM]	i	i	i	i	i
